Experimental data: PubChem BioAssay AID687001 (Broad Institute, 2013)
Results with a measured potency or affinity are listed apart.

Each compound was assayed against Protein S100-A4 (Homo sapiens) (UniProt P26447) (assay: S100A4-myosin IIA binding inhibitor potency, dose response, biochemical, fluorescence polarization, cherry-picked hits (AID 687001;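 also: 0% = DMSO neutral control wells and -100% = TFP positive control wells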)). Conditions: FP, S100A4/TAMRA-myosin IIA peptide binding; series mostly up to 11 µM; activity change, negative = inhibition: at the top concentration;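 active = signal-lowering compounds whose fitted half-maximal concentration is at or below twice the top tested dose in every run; inconclusive = runs disagree, flat 30 to 70% inhibition, or poor curve fit; inactive = the rest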.
Sequence of Protein S100-A4 (Homo sapiens) (P26447 whole entry, looked up): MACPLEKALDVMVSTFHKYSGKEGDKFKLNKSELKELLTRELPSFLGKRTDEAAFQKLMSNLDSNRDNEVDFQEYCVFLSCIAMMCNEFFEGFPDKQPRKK

Activity change, negative = inhibition, inactive:
CCOC(=O)Cc1csc(NC(=O)c2c(-c3ccccc3)noc2C)n1 -2.68%, CC(C)CC#Cc1ccc([C@H]2[C@H]3CN(C(=O)Cc4cccnc4)CC(=O)N3[C@H]2CO)cc1 -2.42%, COc1cc(Cl)ccc1OCc1cc(C(=O)N2CCCCCCC2)no1 0.083%, Cn1c(CC(=O)NNC(=O)c2ccc(F)cc2F)nc2ccccc21 -2.58%, COc1ccccc1N1CC(C(=O)Nc2ccc(C)c(S(=O)(=O)N3CCOCC3)c2)CC1=O (stereo unspecified) 8.29%, CN(C)CCCNC(=O)C[C@@H]1CC[C@H]2[C@@H](COC[C@@H](O)CN2Cc2ccc(Cl)c(Cl)c2)O1 6.42%, COc1cccc(-c2ccc3c(c2)[C@H]2[C@H](CCN2C(=O)c2ccc4c(c2)OCO4)[C@H](CO)N3C)c1 9.07%, CCCNC(=O)N1[C@@H]2c3ccc(-c4ccccc4OC)c(=O)n3C[C@@H]2[C@@H](CO)[C@@H]1C(=O)NC1CCC1 -1.44%, C[C@@H]1CN([C@H](C)CO)C(=O)c2cccc(NC(=O)C3CCCCC3)c2O[C@@H]1CN(C)Cc1ccc(Oc2ccccc2)cc1 2.6%, COc1cccc(-c2nnc(NC(=O)CCS(=O)(=O)c3ccc(F)cc3)o2)c1 -2.79%, CSc1ccccc1OCc1cc(C(=O)NCCN2CCCc3ccccc32)no1 29.8%
